About 83,000 compounds went through this panel and 20% of them were active in at least one assay; those are over-represented in the sample as a whole.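 Percent growth is the endpoint: 0 to 100 indicates growth inhibition (40 means 60% inhibition), 0 means no net growth, and negative values indicate cell death.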 Active and inactive are the calls of the source. The calls were made as follows: active = growth percent below 10; inactive = the rest.

This test relates to BT-549 breast. The experiment in a line: NCI-60 one-dose screen, 48 h (100 = growth as untreated, 0 = no growth, -100 = all killed). The settings on record: 10 µM unless noted.
Turning to `O=S(=O)(NCCNc1nccc(-n2cnc3ccccc32)n1)c1ccc(Br)cc1`, the growth was 115% (inactive).
As for `NS(=O)(=O)c1ccc(Nc2nc(N/N=C/c3ccccn3)nc(Nc3ccccc3)n2)cc1`, the growth is -20.5% (active).
Under `NC(N)=Nc1ccc(Oc2cccc(Nc3ccc(Br)c(C(F)(F)F)c3)c2)cc1` stands 42.7% (inactive); under `O=c1[nH]c2ccccc2cc1CSc1ccccc1Nc1nccc(-c2ccc(Cl)cc2)n1`, 119% (inactive); under `COc1ccccc1C(=O)Nc1cccc2c1C(=O)C(=O)C=C2`, 96.3% (inactive).
Under `CCO/C=N/C1=C(C#N)C(c2ccc(F)cc2)c2sc3c(C)cccc3c2O1` (stereo not drawn) stands 20% (inactive); under `O=C(NNc1nc2cc(F)ccc2n2c(CN3CCCC3)ccc12)c1cnccn1`, 24.1% (inactive); under `COc1cc(-c2nn(C(C)(C)C)cc2-c2ccnc(NCCCNS(=O)(=O)c3ccccc3)n2)ccc1Cl`, 81.1% (inactive).
Under `O=C(NCc1ncc[nH]1)c1ccc(-c2nc3ccc4[nH]ncc4c3c3c2CCCC3)cc1` stands 0.679% (active); under `O=C(NNc1nc2cc(F)ccc2n2c(CO)ccc12)c1cnccn1`, 22.6% (inactive).
For `O=[N+]([O-])c1cc(/C=N/Nc2nc(N/N=C/c3ccc(Cl)c([N+](=O)[O-])c3)nc(N3CCCCC3)n2)ccc1Cl`, the growth was 97.9% (inactive).
With `COc1c(N2CC3CCCNC3C2)c(F)cc2c(=O)c(C(=O)N/N=C/c3ccccc3)cn(C3CC3)c12` (stereo not drawn), the growth was 106% (inactive).
Next, `O=C(CNc1nc(-c2cccc([N+](=O)[O-])c2)cs1)Nc1cccc(Cl)c1`: 91.7% (inactive).
